Laboratory results: PubChem BioAssay (EPA / NIEHS)
Records with an inconclusive call do not appear. Calls of active or inactive are those of the source. The calls were made as follows, unless noted: active = hit-call score of the fitted dose curve at least 0.9, where 1 is the maximum; inactive = score below 0.9.

Columns and labels:
[1] = target: Estrogen receptor (Homo sapiens) (UniProt P03372); experiment: CCTE_Deisenroth_AIME_384WELL_LUC_Active: CCTE's 384-well Estrogen Receptor Transactivation Assay with AIME metabolic competence (ERTA luciferase; metabolism positive), Deisenroth Lab (AID 2284030; active = hit-call score of the fitted dose curve at least 0.9, where 1 is the maximum)
Outline: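 Readout: bioluminescent luciferase induction in VM7Luc4E2 cells 24 hour after receiving medium from a 2 h rat hepatic S9 (induced, alginate microsphere) metabolism step. Concentrations 0.002 - 200 uM; activity scaled to 17beta-estradiol positive control.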

[2] = CCTE_Shafer_MEA_dev_firing_rate_mean: CCTE's Neural Network Formation Assay for Mean Firing Rate, Shafer Lab (AID 2284031)
Outline: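 Primary rat cortical neurons on 48-well MEA plates, exposed from plating day 0 with dosing renewed on DIV 5 and 9. Mean well firing rate over active electrodes, recorded days 5, 7, 9, 12, summarised as trapezoidal AUC.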

[3] = CCTE_Shafer_MEA_acute_burst_percentage_std: CCTE's Neural Acute Assay for Standard Deviation of Burst Percentage, Shafer Lab (AID 2284018);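 also: fitted in the negative direction so actives lower burst percentage SD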
Outline: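 Value is percent change from baseline in the across-electrode SD of spikes-in-bursts percentage, wells with >/= 10 active electrodes. Acute 40-min exposure to 0.03-40 uM on DIV 13 or 15 rat cortical cultures, recorded at 37 C after 40-min baseline.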

[4] = CCTE_Shafer_MEA_acute_per_network_burst_spike_number_std: CCTE's Neural Acute Assay for Standard Deviation of Number of Spikes in a Network Burst, Shafer Lab (AID 2284020);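 also: fitted for decrease in spike-number SD versus DMSO so actives lower it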
Outline: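 Spontaneous network activity of primary rat cortical neurons is recorded extracellularly before and after a 40-min compound exposure (0.03-40 uM) at 37 C. The endpoint is the well's percent change in burst spike-number SD.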

[5] = CCTE_Shafer_MEA_acute_per_network_burst_electrodes_number_mean: CCTE's Neural Acute Assay for Mean Number of Electrodes in a Network Burst, Shafer Lab (AID 2284021);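 also: curves fitted for decreases only so hits reduce electrodes per burst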
Outline: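 Readout: % change in mean electrodes active per network burst, post- vs pre-treatment, each well. Spikes detected at 8x rms noise after 300-5000 Hz band-pass; rat cortical cultures, DIV 13/15, compounds 0.03-40 uM, DMSO baseline.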

[6] = CCTE_Shafer_MEA_acute_network_burst_percentage: CCTE's Neural Acute Assay for Percentage of Network Bursts, Shafer Lab (AID 2284022);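 also: curves fitted for loss so actives lower network burst percentage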
Outline: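 Rat cortical cultures, DIV 13/15; 20 min equilibration, 40 min baseline, compound 0.03-40 uM, 40 min recording, 37 C. Spikes: 300-5000 Hz band-pass, threshold 8x rms noise. Readout: % change in network-burst spike fraction; loss direction vs DMSO.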

[7] = CCTE_Shafer_MEA_acute_cross_correlation_area: CCTE's Neural Acute Assay for Area of Cross Correlation, Shafer Lab (AID 2284024);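 also: area under pooled inter-electrode spike cross-correlation near zero lag as percent change from own baseline; curves fitted for loss of cross-correlation area so actives lower synchrony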
Outline: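 Rat cortical cultures, DIV 13/15, MEA; spikes detected at 8x rms noise (300-5000 Hz band-pass). Compound 0.03-40 uM, ≥3 wells each. Readout: % change in pooled inter-electrode cross-correlation area vs own baseline; DMSO negative control.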

[8] = CCTE_Shafer_MEA_acute_synchrony_index: CCTE's Neural Acute Assay for Synchrony, Shafer Lab (AID 2284027);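 also: network synchrony index of spontaneous spiking in primary rat cortical neurons on MEAs; fitted for loss of signal so actives lower synchrony relative to DMSO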
Outline: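 Primary rat cortical neurons on 48-well MEAs, dosed at 0.03–40 uM on DIV 13 or 15. Spikes are recorded for 40 min at 37C before and after exposure, and synchrony index (0–1) is expressed as percent change from baseline per well.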

[9] = CCTE_Deisenroth_AIME_96WELL_CTox_Active: Cytotoxicity Assessment (CTOX) in CCTE's 96-well Estrogen Receptor Transactivation Assay with AIME metabolic competence (metabolism positive), Deisenroth Lab (AID 2284028; active = hit-call score of the fitted dose curve at least 0.9, where 1 is the maximum)
Outline: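 Chemicals (0.002–200 uM) were first incubated 2 h with alginate-immobilized phenobarbital/beta-naphthoflavone-induced male rat liver S9; conditioned medium then went onto VM7Luc4E2 cells for 24 h, with viability read by protease-substrate fluorescence, fitted bidirectionally.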

[10] = CCTE_Deisenroth_AIME_96WELL_CTox_Inactive: Cytotoxicity Assessment (CTOX) in CCTE's 96-well Estrogen Receptor Transactivation Assay without AIME metabolic competence (metabolism negative), Deisenroth Lab (AID 2284029; active = hit-call score of the fitted dose curve at least 0.9, where 1 is the maximum)
Outline: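 Chemicals (0.002 - 200 uM, 10 points) incubated 2 h with alginate-water microspheres (no S9), then medium moved onto VM7Luc4E2 cells for 24 h. Viability by protease-substrate cleavage to fluorescent probe; bidirectional fitting.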

Chain of Estrogen receptor (Homo sapiens) (P03372 whole entry, looked up): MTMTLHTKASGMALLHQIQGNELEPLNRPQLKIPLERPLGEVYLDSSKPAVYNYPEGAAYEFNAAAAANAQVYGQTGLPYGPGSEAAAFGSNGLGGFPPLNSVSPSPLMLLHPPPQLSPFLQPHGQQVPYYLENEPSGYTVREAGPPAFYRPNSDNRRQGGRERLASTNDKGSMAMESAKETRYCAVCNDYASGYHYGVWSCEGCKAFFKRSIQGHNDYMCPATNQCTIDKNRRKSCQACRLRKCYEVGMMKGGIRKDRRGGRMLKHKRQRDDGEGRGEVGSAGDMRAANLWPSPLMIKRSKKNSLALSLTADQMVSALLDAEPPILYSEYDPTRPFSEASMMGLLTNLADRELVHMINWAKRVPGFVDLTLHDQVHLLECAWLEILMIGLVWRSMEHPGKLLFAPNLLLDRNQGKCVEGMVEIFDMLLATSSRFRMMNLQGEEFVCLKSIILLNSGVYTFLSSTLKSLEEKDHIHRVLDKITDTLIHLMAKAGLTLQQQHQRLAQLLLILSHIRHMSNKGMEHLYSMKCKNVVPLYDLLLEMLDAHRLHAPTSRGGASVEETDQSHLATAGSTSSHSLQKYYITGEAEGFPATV

Which AC50 [1] does the source give for Nc1ccc(Nc2ccccc2)cc1 here?
Its AC50 is 114 µM (active).

For COc1ccc(-n2nc(C(F)F)cc2-c2ccc(S(C)=O)cc2)cc1 (centres undefined), which outcome [2] is on record?
The outcome was “inactive”.

Which outcome [3] does the source give for COc1cccc(-c2ccc(/C=C\CN3CCCCCC3)cc2Cl)c1 here?
Its outcome is “inactive”.

What about the outcome [4] of the same compound?
The outcome was “inactive”.

What about the outcome [5] of the same compound?
Its outcome is “inactive”.

What about the outcome [6] of the same compound?
Its outcome is “inactive”.

And the AC50 [7]?
Its AC50 is 3.7 µM (active).

What about the outcome [8] of the same compound?
The outcome was “inactive”.

And the outcome [1]?
The outcome was “inactive”.

For CC(C)CCO, which outcome [1] is on record?
The outcome was “inactive”.

Which outcome [1] does the source give for C=CC(=C)CCC=C(C)C here?
The outcome was “inactive”.

With Cc1ccc(N)cc1O as the compound, how does the outcome [1] read?
Its outcome is “inactive”.

What does the source list for CCCCC(CC)COC(=O)CCCCCCCCC(=O)OCC(CC)CCCC (centres undefined)?
outcome [3]: inactive; outcome [4]: inactive; outcome [5]: inactive; outcome [6]: inactive; outcome [7]: inactive; outcome [8]: inactive

What does the source list for CCC(C)(C)C(=O)O[C@H]1C[C@@H](C)C=C2C=C[C@H](C)[C@H](CC[C@@H]3C[C@@H](O)CC(=O)O3)[C@H]21?
outcome [3]: inactive; outcome [4]: inactive; outcome [5]: inactive; outcome [6]: inactive; outcome [7]: inactive; outcome [8]: inactive; outcome [2]: inactive

For O=C(O)c1cccc(Oc2ccccc2)c1, which outcome [1] is on record?
The outcome was “inactive”.

Which outcome [2] does the source give for CC[C@H](C)C(=O)O[C@H]1C[C@@H](C)C=C2C=C[C@H](C)[C@H](CC[C@@H]3C[C@@H](O)CC(=O)O3)[C@H]21 here?
Its outcome is “inactive”.

Which outcome [3] does the source give for CC[C@H]1CC[C@H](NCc2cc3c(cc2OC)[C@H]2C[C@H]2C(=O)N3C)[C@H](c2ccccc2)N1 here?
The outcome was “inactive”.

What about the outcome [4] of the same compound?
The outcome was “inactive”.

What about the outcome [5] of the same compound?
Its outcome is “inactive”.

And the outcome [6]?
The outcome was “inactive”.

And the outcome [7]?
The outcome was “inactive”.

What about the outcome [8] of the same compound?
The outcome was “inactive”.

Which AC50 [3] does the source give for Cn1c(=O)c2c(ncn2C)n(C)c1=O here?
The AC50 was 20 µM (active).

What about the outcome [4] of the same compound?
The outcome was “inactive”.

What about the outcome [5] of the same compound?
Its outcome is “inactive”.

And the outcome [6]?
Its outcome is “inactive”.

And the outcome [7]?
Its outcome is “inactive”.

What about the outcome [8] of the same compound?
Its outcome is “inactive”.

And the outcome [9]?
Its outcome is “inactive”.

And the outcome [10]?
Its outcome is “inactive”.

And the outcome [2]?
Its outcome is “inactive”.

Which outcome [3] does the source give for CC[C@H]1OC(=O)[C@H](C)[C@@H](O[C@H]2C[C@@](C)(OC)[C@@H](O)[C@H](C)O2)[C@H](C)[C@@H](O[C@@H]2O[C@H](C)C[C@H](N(C)C)[C@H]2O)[C@](C)(O)C[C@@H](C)C(=O)[C@H](C)[C@@H](O)[C@]1(C)O here?
The outcome was “inactive”.

What about the outcome [4] of the same compound?
Its outcome is “inactive”.

What about the outcome [5] of the same compound?
Its outcome is “inactive”.

What about the outcome [6] of the same compound?
The outcome was “inactive”.

What about the outcome [7] of the same compound?
Its outcome is “inactive”.

What about the outcome [8] of the same compound?
Its outcome is “inactive”.

What about the outcome [2] of the same compound?
Its outcome is “inactive”.
